Compounds with a hit are over-represented: about 1.5% of the library has one in this group of screens.
RAD52 anneal inh = inhibitors of human RAD52 DNA annealing. inhibition, % at 18.7 µM. P43351. 360,000 compounds, 0.46% hits. AID 651710. recombinant RAD52 DNA annealing, FRET fluorescence;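 active = every replicate showing at least 50% inhibition; inconclusive = mean inhibition at least 50% but not in every replicate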
Target sequence (P43351 whole entry, looked up): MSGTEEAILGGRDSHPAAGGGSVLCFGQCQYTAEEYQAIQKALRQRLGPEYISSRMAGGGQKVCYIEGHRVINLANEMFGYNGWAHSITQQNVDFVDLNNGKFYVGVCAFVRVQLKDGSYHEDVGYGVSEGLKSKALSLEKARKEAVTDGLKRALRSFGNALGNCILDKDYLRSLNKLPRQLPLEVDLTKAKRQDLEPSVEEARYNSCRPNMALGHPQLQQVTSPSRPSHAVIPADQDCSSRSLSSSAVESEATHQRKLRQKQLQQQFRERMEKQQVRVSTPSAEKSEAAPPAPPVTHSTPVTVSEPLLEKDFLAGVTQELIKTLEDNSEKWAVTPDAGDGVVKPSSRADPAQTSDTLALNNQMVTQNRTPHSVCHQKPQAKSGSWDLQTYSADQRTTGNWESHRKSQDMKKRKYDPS
N-glyco inh = N-linked glycosylation inhibition; D54 ERlucT glycosylation luciferase reporter, 24 h; percent of 100 nM tunicamycin response; reporter increase, % at 12.5 µM; 360,000 compounds, 0.23% hits; AID 588692;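 active = mean luciferase reporter signal, scaled so untreated is 0 and the glycosylation-blocking control 100, at or above a set limit in every replicate; inconclusive = mean reaches the limit but not every replicate does; inactive = mean below the limit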;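 also: luciferase carries N-glycosylation sites so blocking glycosylation raises the light; 0% = median of neutral control wells and 100% = median of 100 nM tunicamycin wells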
PvdQ inh = blocks Pseudomonas aeruginosa PvdQ acylase activity; 340,000 compounds, 0.063% hits; purified PvdQ acylase, fluorescence plate reader; inhibition, % at 10 µM; in the data active = inhibition above about 30%, passing the limit was not always enough; inconclusive = no clear call, values can overlap the other calls;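 also: 0% = vehicle neutral wells and 100% = reference inhibitor wells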
RAD54 branch = inhibitors of human RAD54 branch migration | Q92698 | RAD54 Holliday junction branch migration, FAM/BHQ fluorescence | inhibition, % at 10.4 µM | AID 602329 | 360,000 compounds, 0.14% hits;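 active = mean normalized replicate activity at least 40 and at least half of replicates scoring 40 or more; inconclusive = only one of the two criteria met; inactive = mean below 40 and under half of replicates reaching 40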;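 also: 0% = median of neutral control wells and 100% = median of positive control wells; inhibitors cause a drop in the FAM fluorescence signal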
dFosB act = mouse delta FosB homodimer activation. P13346. purified delta FosB, TAMRA-CDK5 oligo fluorescence polarization; percent of positive-control signal above neutral wells. activation, % at 25 µM. 340,000 compounds, 0.99% hits. AID 493131;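 active = mean activation above about 17%, with every replicate also reaching it, limit read from the data, passing the limit was not always enough; inconclusive = only one of the two conditions met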
F508del corr = correctors of CFTR F508del function in bronchial epithelial cells. CFBE cells, YFP halide quenching; stimulated with forskolin plus potentiator P3; % fluorescence drop versus neutral controls. activity (quench increase), % at 7.58 µM. 350,000 compounds, 0.36% hits. AID 720511;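 active = mean added fluorescence quench of at least 8% versus neutral control, with both replicates also reaching 8%; inconclusive = only one of the mean or replicate conditions met; inactive = mean below 8% and not both replicates reaching 8%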;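 also: cells transiently co-express mutant CFTR-F508del with the halide-sensitive YFP; corrector assay measuring rescue of mutant channel to the surface after 24 h compound exposure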
An asterisk follows results filed as active; ? = inconclusive; . = no result shown; ! = not active in a repeat.

SMILES	RAD52 anneal inh	N-glyco inh	PvdQ inh	RAD54 branch	dFosB act	F508del corr
O=C1/C(=C/c2ccc(O)c(O)c2)Oc2cc(O)ccc21	-234	2	-5	3	-4	4
C[C@H]1CN([C@@H](C)CO)C(=O)Cc2cc(NC(=O)NC3CCCCC3)ccc2O[C@@H]1CN(C)CC1CC1	0	.	.	6	.	0
CCOc1ccccc1C1N=C(c2ccc(OC)cc2)CC(c2ccccc2O)N1 (stereo unspecified)	-45	7	-6	.	9	0
Cc1ccc(Nc2nc(-c3sc(C)nc3C)cs2)cc1	-1	18	?	-8	-7	19*
CC(C)(C)N(Cc1ccccc1)C(=O)c1cc2ccccc2o1	-3	-2	-11	8	4	10.0*
C[C@H](CO)N1C[C@H](C)[C@@H](CN(C)C(=O)C2CC2)Oc2cc(-c3ccccc3F)ccc2S1(=O)=O	11	.	.	3	.	2
C[C@@H]1CCCCO[C@H](CN(C)C(=O)Nc2cccc3ccccc23)[C@H](C)CN([C@@H](C)CO)C(=O)c2cc(NS(=O)(=O)c3ccc(Cl)cc3)ccc2O1	-31	.	.	-3	.	-1
O=C(Nc1cccc(C(F)(F)F)c1)c1cc(S(=O)(=O)N2CCCCC2)ccc1N1CCOCC1	.	-6	-9	6	-10	.
COc1ccc(C=CC(=O)c2ccc(OC)c(OC)c2O)cc1OC	-1	37*	-11	-4	-8	1
CCOC(=O)N1CCN(c2ccc(Cl)cc2)CC1	-4	0	44*	3	5	.
CCCCNc1c(-c2ccc(SC(C)CC)c(OC)c2)nc2ccc(Cl)cn12 (stereo unspecified)	-9	-5	-11	6	7	-2
Cc1cccc(-c2ccc(C3[C@@H]4CN(C(=O)Nc5ccccc5)C[C@H]3N4)cc2)c1 (stereo partly specified)	.	.	.	.	.	-1
Cc1c(Cl)cccc1NC(=O)CSC(C)c1nc2ccccc2c(=O)[nH]1 (stereo unspecified)	-9	-1	-4	-11	41*	3
COc1ccc(CCNC(=O)c2c(C)nn(CC(C)C)c2Cl)cc1	-29	4	8	-1	-8	0
COc1ccc(NC(=O)c2c(C)noc2C)cc1S(=O)(=O)N1CCCCC1	-10	2	.	-1	.	0
C[C@@H]1CN([C@H](C)CO)S(=O)(=O)c2ccc(-c3ccncc3)cc2O[C@@H]1CN(C)C	-13	.	.	0	.	0
CCCCNc1c(-c2ccc(SC(C)CC)c(OC)c2)nc2ccc(C)cn12 (stereo unspecified)	-13	-8	-21	-3	-9	8.3*
COCCN(C(=O)CCl)C(C(=O)NC1CCCCC1)c1ccccc1C (stereo unspecified)	-12	30*	-2	2	7	.
Cc1cccc(S(=O)(=O)N2CCCCN3[C@@H](CO)[C@@H](c4ccc(C#C[C@H](C)O)cc4)[C@@H]3C2)c1	-49	.	.	0	.	0
COCC(=O)OC/C(O)=C(\C#N)c1nc2ccccc2[nH]1	-13	32*	-9	-5	-11	-4
Clc1ccc(N(CC2CO2)CC2CO2)cc1 (stereo unspecified)	2	2	-9	.	2	8.1*
COc1cc(/C=C/C(=O)c2ccc(Cl)s2)cc(OC)c1O	.	?	-7	-4	-3	.
C/C=C/c1ccc([C@@H]2[C@H](CO)N(CC3CC3)[C@H]2CNC(=O)c2ccccc2)cc1	-19	.	.	-1	.	10*
CC(C)Oc1ccc(S(=O)(=O)N2CCOCC2)cc1NC(=O)CCCSc1ccccc1	-3	-1	-17	-11	-15	8.4*
COc1ccc2cc(C)c3nnc(SCC(=O)Nc4nc(-c5ccc(F)cc5)cs4)n3c2c1	.	38*	-15	.	-9	.
O=C1C=C(c2ccccc2)OC(c2ccccc2)O1 (stereo unspecified)	-4	-1	47*	-5	-8	-1
O/N=C/c1cccc[n+]1CCCCCC[n+]1ccccc1/C=N/O	-15	2	-5	-1	-5	-1
N#Cc1ccc(-c2ccc(C3[C@@H]4CN(C(=O)c5ccc6c(c5)OCO6)C[C@H]3N4)cc2)cc1 (stereo partly specified)	56*!	.	.	.	.	2
CCCc1cc(C(=O)N/N=C/c2ccc(CC)s2)c2ccccc2n1	.	14	12	1	4	.

Screening results from PubChem.
